“And” between values parts separate entries of the source, which are not always exact repeats. Identical values can stand only once. Inconclusive results are not listed. Unmarked numbers belong to inactive results. The source made the active and inactive calls. Calls follow the shape of the dose curve; as a rule, active = well fitted cell-killing curve with a large enough effect in the repeat runs; inconclusive = weak or mixed curves, or effect the other way; inactive = flat fitted curve, though single readings scatter.
% is scaled to controls: 0 for no effect and ±100 for the full control effect; potency is read from the fitted curve at half-maximal effect.

A short description of the assay: cAMP Responsive Elements (CRE) small molecule antagonists, cell-based qHTS assay: qHTS cell viability counter screen (AID 2060913). Also: nearly all actives have a fitted effect of over 40% in size. The following applies: CRE-bla HEK293T viability, CellTiter-Glo luminescence, 5 h; series mostly up to 92.4 µM; viability change, negative = cytotoxic: at the top concentration. A digest of the protocol:
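HEK293T CRE-bla, 2,000 cells/well, 18 h preincubation; cpd in DMSO + NKH477 0.25 uM final, 3 h 37 C/5% CO2; LiveBLAzer 2 h RT, then CellTiter-Glo 30 min RT, luminescence.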
As for `CSc1ccc2c(c1)C(N1CCN(C)CC1)Cc1ccccc1S2` (stereo not given), the “viability change, negative = cytotoxic” value is -14.6% [at 42.5 µM].

As to `CN(C)CC/C=C1\c2ccccc2Sc2ccc(Cl)cc21`, the “viability change, negative = cytotoxic” value was -18.6% [at 42.5 µM].

Turning to `O=Cc1ccc(C(=O)O)cc1`, the “viability change, negative = cytotoxic” value is 4.73%.

In the case of `CC[C@@]1(O)C(=O)OCc2c1cc1n(c2=O)Cc2c-1nc1ccccc1c2/C=N/OC(C)(C)C`, the “viability change, negative = cytotoxic” value was 8.6% [at 42.5 µM].

Regarding `N#Cc1cc(NC(=O)C(=O)O)c(Cl)c(NC(=O)C(=O)O)c1`, the “viability change, negative = cytotoxic” value is -3.05% [at 42.5 µM].

In the case of `CC1(C)[C@@H](OC(=O)CCC(=O)O)CC[C@]2(C)[C@H]3C(=O)C=C4[C@@H]5C[C@@](C)(C(=O)O)CC[C@]5(C)CC[C@@]4(C)[C@]3(C)CC[C@@H]12`, the “viability change, negative = cytotoxic” value was -4.44% [at 42.5 µM].

Regarding `O=[N+]([O-])c1ccc(NCCO)c(OCCO)c1`, the “viability change, negative = cytotoxic” value was 0.212%.

As to `CCNC(=S)NCC`, the Potency result is “inactive”.

On to `O=S1(=O)CCCC1`, for which the “viability change, negative = cytotoxic” value is 6.02%.

Take `OC1C(O)C(O)C(O)C(O)C1O` (stereo not given): the Potency entry is “inactive”.

Turning to `COc1cc2c(cc1OC)-c1cc(=Nc3c(C)cc(C)cc3C)n(C)c(=O)n1CC2`, the “viability change, negative = cytotoxic” value was -2.37% [at 42.5 µM].

Consider `CC(CN1c2ccccc2Sc2ccccc21)N(C)C` (stereo not given), for which the Potency result was “inactive”.

In the case of `Cc1cccc(O)c1C`, the Potency result is “inactive”.

Consider `CN(C)CCOC(c1ccc(Cl)cc1)c1ccccn1` (stereo not given), for which the “viability change, negative = cytotoxic” value is -1.27% [at 42.5 µM].

On to `Nc1cccc(N)n1`, for which the Potency result was “inactive”.

With `CCCCC(CC)COCCO` (stereo not given), the “viability change, negative = cytotoxic” value is 8.7%.

As to `NC1=NCC2c3ccccc3Cc3ccccc3N12` (stereo not given), the “viability change, negative = cytotoxic” value was -0.301% [at 42.5 µM].

Regarding `Cc1cc2c(cc1S(N)(=O)=O)S(=O)(=O)CCC2`, the “viability change, negative = cytotoxic” value is 3.18% [at 42.5 µM].

Take `CC(=O)c1ccc2c(c1)N(CCCN1CCC(CCO)CC1)c1ccccc1S2`: the “viability change, negative = cytotoxic” value is -0.754% [at 42.5 µM].

As for `Nc1ncnc2c1ncn2[C@@H]1O[C@H](CO)[C@@H](O)[C@H]1O`, the “viability change, negative = cytotoxic” value was -1.82% [at 42.5 µM].

For the compound `Nc1c(S(=O)(=O)O)cc(Br)c2c1C(=O)c1ccccc1C2=O`, the Potency entry is “inactive”.

As for `O=C(NS(=O)(=O)/C=C/c1cccs1)c1ccc(F)cc1Br`, the “viability change, negative = cytotoxic” value is 2.55%.

Consider `N#CSCSc1nc2ccccc2s1`, for which the “viability change, negative = cytotoxic” value is -10.4%.

In the case of `CC1CCC(C(C)C)C(O)C1` (stereo not given), the Potency result is “inactive”.

As to `CCOC(=O)CC(C)O` (stereo not given), the “viability change, negative = cytotoxic” value was -7.75%.

Regarding `CC(=O)[C@H]1CC[C@H]2[C@@H]3CCC4=CC(=O)CC[C@]4(C)[C@H]3CC[C@]12C`, the Potency was 60.8 µM (active) and 61.1 µM (active).

Turning to `c1cc(C(c2ccc(OCC3CO3)cc2)C(c2ccc(OCC3CO3)cc2)c2ccc(OCC3CO3)cc2)ccc1OCC1CO1` (stereo not given), the Potency result was “inactive”.

`CCN1CCN(c2cc3c(cc2F)c(=O)c(C(=O)O)cn3C2CC2)CC1`: the “viability change, negative = cytotoxic” value was 3% [at 42.5 µM].

In the case of `CCC(C)(C)OC`, the “viability change, negative = cytotoxic” value was -2.22%.

As for `NC1CCCCC1`, the Potency entry was “inactive”.

`CC(C)C[C@H](NC(=O)OCC1c2ccccc2-c2ccccc21)C(=O)O`: the “viability change, negative = cytotoxic” value is -1.5%.

Take `C[Si](C)(C)O[Si](C)(C)C`: the Potency entry is “inactive”.

Turning to `COc1ccc(N)c(C)c1`, the Potency result was “inactive”.

Regarding `CCCCC(CC)C(=O)OCCOCCOCCOCCOC(=O)C(CC)CCCC` (stereo not given), the “viability change, negative = cytotoxic” value is -4.95%.

`CC(=O)N(CC(O)CO)c1c(I)c(C(=O)NCC(O)CO)c(I)c(C(=O)NCC(O)CO)c1I` (stereo not given): the “viability change, negative = cytotoxic” value is 8.21% [at 42.5 µM].

For `COc1cc2nc(N3CCN(C(=O)c4ccco4)CC3)nc(N)c2cc1OC`, the viability change, negative = cytotoxic is 3.29% [at 18.9 µM].

As for `CCCC(C)=O`, the Potency result was “inactive”.

`C#C[C@]1(OC(C)=O)CC[C@H]2[C@@H]3CCC4=C/C(=N/O)CC[C@@H]4[C@H]3CC[C@@]21CC`: the “viability change, negative = cytotoxic” value was -5.21% [at 42.5 µM].

Regarding `CCCCC(O)/C=C(C)/C=C/C=C/C(=O)N1CCCC1=O` (stereo not given), the “viability change, negative = cytotoxic” value is 0.0221% [at 42.5 µM].

Take `C=CCn1cc[n+](C)c1`: the “viability change, negative = cytotoxic” value was 0.466%.
